Each structure is given as a SMILES string. Screen size: about 2,400 compounds; about 950 (40%) were called active. Not all results are given here. Values without a mark were called inactive. Rule as the data show it: active = inhibition above about 49%; inactive = the rest.

The target in this assay is Trace amine-associated receptor 1 (Homo sapiens) (UniProt Q96RJ0). Description: TAAR1 receptor blockers, repeat testing – cell-based, fluorescence, confirmation (AID 651785).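 Also: CHO-Ga16 host cells challenged with agonist PEA near its EC80; 0% = agonist at EC80 plus vehicle and 100% = vehicle with no agonist.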 As to conditions: TAAR1-expressing cells, fluorescence antagonist read-out; at 3 µM; hits give high values.
Chain of Trace amine-associated receptor 1 (Homo sapiens) (Q96RJ0 whole entry, looked up, the tested form may be a part): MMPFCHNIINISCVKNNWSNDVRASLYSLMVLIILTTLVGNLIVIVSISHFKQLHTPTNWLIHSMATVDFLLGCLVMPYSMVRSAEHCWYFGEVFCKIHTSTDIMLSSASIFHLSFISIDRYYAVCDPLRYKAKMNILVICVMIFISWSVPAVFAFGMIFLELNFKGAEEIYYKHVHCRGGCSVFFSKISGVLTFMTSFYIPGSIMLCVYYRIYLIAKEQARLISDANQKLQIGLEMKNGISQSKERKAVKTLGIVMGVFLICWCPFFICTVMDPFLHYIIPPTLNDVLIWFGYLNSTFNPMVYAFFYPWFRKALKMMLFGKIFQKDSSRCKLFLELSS
As usually defined, the inhibition is how much of the control response was suppressed. Turning to `Fc1ccc(/C=N/Nc2nc(-c3cccnc3)nc3ccccc23)cc1`, the inhibition is 41.7%. Consider `Cc1nn(-c2ccccc2)c(C)c1NC(=O)COC(=O)c1cc(Cl)ccc1O`, for which the inhibition was 56.2% (active). As to `O=C(COC(=O)c1c2c(nc3ccccc13)CCCC2)c1ccc(Br)s1`, the inhibition is 41%. The result for `CSc1ncnc2c1ncn2CC(=O)C1CCC2C3CCC4=CC(=O)CCC4(C)C3CCC12C` (stereo unspecified) reads 61.9% (active); that for `CCN1CCc2c(C#N)c(NCc3ccccc3)nc(NCCO)c2C1`, 0.04%. Next, `O=C(NCCN1CCOCC1)c1ccccc1N1C(=O)[C@@H]2Cc3c([nH]c4ccccc34)C(c3cccc(Cl)c3)N2C1=O` (stereo partly specified): 39.5%; `COc1ccc(C(=O)Nc2cccc(NC(=O)c3ccc(OC)cc3OC)n2)c(OC)c1`: 45.9%; `Cc1ccc(C)c(N2CCN(C(=O)CCCCCn3c(=S)[nH]c4ccc(N5CCOCC5)cc4c3=O)CC2)c1`: 54.2% (active). The result for `Cc1ccc(-n2c(C)cc(/C=N\NC(=O)CC(=O)NC(C)C)c2C)cc1` reads 97.9% (active); that for `COc1cc2ccccc2cc1C(=O)Nc1ccc(NC(=O)c2cccs2)cc1`, 45.9%.

For the compound `CC(=O)n1cc([C@H]2C=C(C(=O)N3CCOCC3)O[C@@H](OCc3ccc(CO)cc3)C2)c2ccccc21`, the inhibition is 40.4%. Next, `Cc1ccc2c(c1)N(CC(=O)NCCc1ccc(Cl)cc1)C(=O)c1cccnc1O2`: 50.5% (active).

As for `CCC(=O)Oc1cccc(C(=O)Nc2ccc(-c3nnc(-c4ccco4)o3)cc2)c1`, the inhibition was 46.1%. Next, `O=C(N/N=C/c1ccc(Cl)c(Cl)c1)c1ccc2nc[nH]c2c1`: 52.9% (active). Consider `O=C(Nc1ccc(-c2nnc(-c3ccccc3)o2)cc1)c1ccc(Br)o1`, for which the inhibition was 21.3%.

In the case of `COc1ccc(-c2cc(C(=O)Nc3ccccc3O)c3ccccc3n2)cc1`, the inhibition is 59% (active). Next, `O=C(OCC(=O)N(CCc1ccccc1)Cc1ccccc1)c1ccccc1[N+](=O)[O-]`: 47.4%. The result for `COc1ccc(Cl)cc1NC(=O)CCS(=O)(=O)c1cc2c(cc1C)NC(=O)CO2` reads 36%; that for `O=C1c2ccccc2C(=O)N1CCC#Cc1ccc2cc(C3(O)CCCCC3)oc(=O)c2c1`, 69.5% (active); that for `O=C(COC(=O)c1ccccc1SCC(=O)N1CCCC1)Nc1ccccc1OC(F)F`, 52.2% (active). As for `Cc1cccc(NC(=O)c2ccc(COc3ccccc3[N+](=O)[O-])o2)n1`, the inhibition was 35%. The result for `COC(=O)[C@@]1(Sc2ccc(C)cc2)CC(=O)N(c2cccc(SC)c2)[C@@H]1c1ccccc1` reads 47.3%; that for `Cc1nc(N2CCN(c3ccccn3)CC2)c2c(C)c(C(=O)Nc3ccc(F)cc3)sc2n1`, 53% (active); that for `CCOc1ccc(NC(=O)N2CC=C(n3c(=O)[nH]c4ccccc43)CC2)cc1`, 39.5%. Next, `Oc1ccccc1N1CCN(c2ncnc3sc(-c4ccccc4)cc23)CC1`: 47.6%; `CSc1nc(-c2ccccc2)nc(C(Cl)Cl)n1`: 36.6%; `COc1ccc(CCNC2=C(Cl)C(=O)N(Cc3ccccc3)C2=O)cc1OC`: 50.8% (active). Next, `O=S(=O)(c1cccs1)N1CCCc2nc(-c3ccc(Br)cc3)ccc21`: 36.2%. Take `O=C(NCc1ccc2c(c1)OCO2)c1c(-c2ccsc2)sc2ccccc12`: the inhibition is 26.4%.

With `COc1ccc(NC(=O)C2CCCN(S(=O)(=O)c3cccc4cccnc34)C2)cc1OC` (stereo unspecified), the inhibition is 45.3%. The result for `COc1cc(/C=C2/C(=O)ON=C2C)ccc1OCc1ccccc1F` reads 61.3% (active).

For the origin of these results see PubChem BioAssay AID651785 (The Scripps Research Institute Molecular Screening Center, 2012).
